Assay results from PMC4336329 (PLoS ONE, 2015).
About 14,000 (4.5%) of roughly 310,000 compounds showed an effect of 50% or more. The effect is printed as a negative number. This is one part of a sample in which strong results are shown more often than they occur.

Molecular target: human ether-à-go-go-related gene (hERG) potassium channel (human, UniProt Q12809)
Assay: primary screen, population patch clamp on CHO cells stably expressing hERG; higher = less effect of the substance
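Note: peak tail current of the secondary pulse compared with the same well before compound.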

Sequence of human ether-à-go-go-related gene (hERG) potassium channel (Q12809 whole entry, looked up): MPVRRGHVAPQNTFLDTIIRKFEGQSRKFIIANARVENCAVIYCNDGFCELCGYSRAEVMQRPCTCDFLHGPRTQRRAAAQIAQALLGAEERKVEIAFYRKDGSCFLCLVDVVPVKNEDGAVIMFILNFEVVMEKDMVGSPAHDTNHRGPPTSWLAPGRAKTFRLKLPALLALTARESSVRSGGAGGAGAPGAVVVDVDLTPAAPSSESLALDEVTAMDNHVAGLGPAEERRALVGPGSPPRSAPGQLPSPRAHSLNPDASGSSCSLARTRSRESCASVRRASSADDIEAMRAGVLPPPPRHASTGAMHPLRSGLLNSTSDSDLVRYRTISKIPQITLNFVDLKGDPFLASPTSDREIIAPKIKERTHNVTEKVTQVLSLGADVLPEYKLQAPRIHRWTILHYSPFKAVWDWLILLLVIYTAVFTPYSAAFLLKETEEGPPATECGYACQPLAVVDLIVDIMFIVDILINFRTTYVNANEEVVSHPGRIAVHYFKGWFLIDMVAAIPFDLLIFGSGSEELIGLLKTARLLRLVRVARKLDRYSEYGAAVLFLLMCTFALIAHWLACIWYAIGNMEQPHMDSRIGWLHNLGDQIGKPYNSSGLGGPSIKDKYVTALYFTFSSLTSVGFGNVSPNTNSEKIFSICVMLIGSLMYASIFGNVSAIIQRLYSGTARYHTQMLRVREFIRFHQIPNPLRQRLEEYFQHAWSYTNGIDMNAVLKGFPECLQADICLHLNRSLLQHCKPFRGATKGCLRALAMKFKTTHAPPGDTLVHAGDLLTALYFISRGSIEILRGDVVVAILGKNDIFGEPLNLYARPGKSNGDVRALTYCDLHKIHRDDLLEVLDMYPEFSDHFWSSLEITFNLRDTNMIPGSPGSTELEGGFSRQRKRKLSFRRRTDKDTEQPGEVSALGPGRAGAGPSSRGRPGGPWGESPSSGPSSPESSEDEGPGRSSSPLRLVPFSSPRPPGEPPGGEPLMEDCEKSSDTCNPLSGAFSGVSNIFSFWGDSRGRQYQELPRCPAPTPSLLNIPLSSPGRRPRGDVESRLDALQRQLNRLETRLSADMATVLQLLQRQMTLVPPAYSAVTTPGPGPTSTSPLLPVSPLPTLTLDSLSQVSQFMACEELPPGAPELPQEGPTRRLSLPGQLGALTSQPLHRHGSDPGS

In order of falling “hERG current change (%, negative = inhibition) at 10uM” value:
1. CC(=O)Nc1ccc2nc(NC(=O)C(Cl)(Cl)Cl)sc2c1  31.1%
2. COc1cc(OC)cc(C(=O)OCCCOC(=O)c2cc(OC)cc(OC)c2)c1  24.6%
3. O=C(O)CCCSc1nccn1-c1ccccc1  22.3%
4. COCC(=O)Nc1ccc(F)cc1  18.6%
5. C/C(=N\NC(=O)c1nnn(-c2nonc2N)c1CSc1ccccc1)c1ccc2c(c1)OCO2  17.5%
6. COc1nc(NC(C)(C)C)nc(Oc2ccc(=O)n(C)n2)n1  16.8%
7. COc1ccc(C(=O)Nc2ccc(NC(=O)c3ccccc3)cc2)cc1S(=O)(=O)N1CCOCC1  16.6%
8. COc1ccccc1CCC(=O)Nc1nc2ccccc2[nH]1  15.7%
9. CCOC(=O)SC1=N/C(=C\c2ccc(N(C)C)cc2)C(=O)S1  14.9%
10. COc1ccc(CCC(=O)Nc2nc3ccccc3[nH]2)cc1  14.3%
11. c1cc(-c2nnc3n2CCC3)[nH]n1  12.5%
12. CN(C)c1nc(-c2cccnc2)nc(-c2ccccc2)c1C#N  10.3%
13. Cc1ccc(S(=O)(=O)c2c(C)nn(C(C)(C)C)c2OC(=O)c2ccc(Br)o2)cc1  7.32%
14. Cc1cc(C)n(CCCNC(=O)Cn2nnnc2CN2C[C@@H](C)O[C@@H](C)C2)n1  6.72%
15. O=c1c(Cc2ccc(F)cc2)c(O)ccn1Cc1ccc(Cl)cc1Cl  6.08%
16. CCOc1ccc(NC(=O)COc2ccc3c(c2)CCC3)cc1OC  3.04%
17. O=C(Nc1nc2ccccc2[nH]1)c1ccc(S(=O)(=O)N2CCOCC2)cc1  2.85%
18. COc1ccc(C(=O)Nc2ccccc2C)cc1S(=O)(=O)N1CCOCC1  2.73%
19. COc1cc(O)c(C(CC(=O)N2CCCC(C)C2)c2cc(OC)c(OC)c(OC)c2)c(OC)c1 (centres unmarked)  2.69%
20. CC(=O)OC1CC(c2cc(C(C)(C)C)c(O)c(C(C)(C)C)c2)=NO1 (centres unmarked)  0.755%
21. Cc1ccccc1NCc1ccccc1O.Cl  -0.966%
22. Clc1ccccc1-c1nnc2n1-c1ccccc1SC2  -3.67%
23. COc1ccc(CCN(C)C(=O)c2ccc(COc3ccccc3)o2)cc1OC  -3.91%
24. c1ccc(-c2cc(N3CCOCC3)nc(-c3ccccc3)n2)cc1  -5.46%
25. O=C(CSc1nc(-c2ccccc2F)nc2nc[nH]c12)Nc1c(Cl)cc(Cl)cc1Cl  -6.09%
26. COc1ccc(C(=O)Nc2nc3ccccc3[nH]2)cc1OC  -6.47%
27. CCOC(=O)COc1ccc(Oc2nc(C)cc(OC)n2)nn1  -7.8%
28. Oc1cc2ccccc2cc1-c1nnc2n1-c1ccccc1SC2  -8.27%
29. Cc1cc(NC(=O)Nc2ccc(F)cc2)no1  -8.3%
30. O=C(Nc1nc2ccccc2[nH]1)c1cccc(S(=O)(=O)N2CCOCC2)c1  -8.91%
31. O=C(Nc1nc2ccccc2[nH]1)c1ccc(Cl)c(S(=O)(=O)N2CCCC2)c1  -9.28%
32. Cl.NCCC(=O)N1c2ccccc2Sc2ccc(Cl)cc21  -10.8%
33. CCN(CC)C(=O)CSc1nnc(-c2cccs2)n1Cc1ccco1  -11%
34. Cl.Nc1nonc1C(=O)NCCNCc1c(OCc2ccccc2F)ccc2ccccc12  -11.9%
35. COc1ccc(CCNC(=O)COC(=O)/C=C/c2ccc(OCC#N)c(OC)c2)cc1OC  -17.1%
36. c1ccc2c(c1)Sc1ccccc1-n1cnnc1-2  -20.3%
37. O=C(Nc1nc2ccccc2[nH]1)c1ccc(F)c(S(=O)(=O)N2CCOCC2)c1  -50.3%
38. Clc1ccc2c(c1)-c1nnc(Br)n1-c1ccccc1S2  -52.5%
39. COc1ccc(C(=O)Nc2nc3ccccc3[nH]2)cc1S(=O)(=O)N1CCCC1  -52.8%
40. COc1ccc(CCC(=O)Nc2nc3ccccc3[nH]2)cc1OC  -55.7%
41. Cl.Nc1nonc1C(=O)NCCNCc1ccccc1OCc1ccccc1F  -60.5%
42. Cl.Nc1nonc1C(=O)NCCNCc1ccccc1OCc1ccc(F)cc1  -65.9%
43. COc1ccc(C(=O)Nc2nc3ccccc3[nH]2)cc1S(=O)(=O)N1CCOCC1  -70.1%
44. Brc1nnc2n1-c1ccccc1Sc1ccccc1-2  -71.8%
